Experimental data as given in PubChem BioAssay (NCI).
“And” between values parts separate entries of the source, which are not always exact repeats. Equal values may be shown once. Compounds without any hit were thinned out: in the full panel of roughly 83,000, 20% have a hit.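 Negative percent growth values reflect cell death: -40 means 40% of the cells present at the start died, and -100 means all died.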 The source made the active and inactive calls. The calls were made as follows: active = growth percent below 10; inactive = the rest.

Key:
Test in all cases: NCI-60 one-dose screen, 48 h (100 = growth as untreated, 0 = no growth, -100 = all killed)
Settings in all cases: 10 µM unless noted
NCI-H23 lung = system: NCI-H23 lung
NCI-H226 lung = system: NCI-H226 lung
NCI-H322M lung = system: NCI-H322M lung
HOP-62 NSCLC = system: HOP-62 NSCLC
NCI-H460 lung = system: NCI-H460 lung
HOP-92 NSCLC = system: HOP-92 NSCLC
NCI-H522 lung = system: NCI-H522 lung
A549/ATCC NSCLC = system: A549/ATCC NSCLC
786-0 renal = system: 786-0 renal
COLO 205 colon = system: COLO 205 colon
DU-145 prostate = system: DU-145 prostate
K-562 leukemia = system: K-562 leukemia
MALME-3M melanoma = system: MALME-3M melanoma
MDA-MB-231 breast = system: MDA-MB-231 breast
RXF 393 renal = system: RXF 393 renal
SF-268 CNS = system: SF-268 CNS
SF-295 CNS = system: SF-295 CNS
SF-539 CNS = system: SF-539 CNS
UACC-257 melanoma = system: UACC-257 melanoma
M14 melanoma = system: M14 melanoma

Measured: growth

CCN(CC)CCOc1ccccc1C
inactive: NCI-H23 lung 111% | NCI-H226 lung 116% | NCI-H322M lung 115% | HOP-62 NSCLC 93.8% | NCI-H460 lung 109% | HOP-92 NSCLC 94.6% | NCI-H522 lung 92.6% | A549/ATCC NSCLC 98.6% | 786-0 renal 98.8% | COLO 205 colon 111% | DU-145 prostate 113% | K-562 leukemia 97.5% | MALME-3M melanoma 105% | MDA-MB-231 breast 103% | RXF 393 renal 160% | SF-268 CNS 120% | SF-295 CNS 101% | SF-539 CNS 93.7% | UACC-257 melanoma 106% | M14 melanoma 98.8%

O=c1ccc2nc(-c3ccccn3)nn(-c3ccccc3)c-2c1
inactive: NCI-H23 lung 89.5% | NCI-H226 lung 90.1% | NCI-H322M lung 102% | HOP-62 NSCLC 93.4% | NCI-H460 lung 109% | HOP-92 NSCLC 36.8% | A549/ATCC NSCLC 101% | 786-0 renal 53.6% | DU-145 prostate 91% | MDA-MB-231 breast 68.4% | RXF 393 renal 65% | SF-268 CNS 98% | SF-295 CNS 96.3% | SF-539 CNS 103% | UACC-257 melanoma 60.3% | M14 melanoma 90.3%
active: NCI-H522 lung -45% | COLO 205 colon -59.4% | K-562 leukemia -8.79% | MALME-3M melanoma -20.6%

O=C(Nc1ccc(Cl)c(Cl)c1)Nc1ccc(Cl)c(Cl)c1
-63.1% (active) and 20.4% (inactive): 786-0 renal
-33.4% (active) and 12.4% (inactive): K-562 leukemia
active: NCI-H23 lung -36.5% and 4.84% | NCI-H460 lung -63.6% and 4.34% | HOP-92 NSCLC -86.2% and -5.71% | NCI-H522 lung -83.9% and 6.21% | MALME-3M melanoma -16.1% | SF-295 CNS -11.8%
-83.3% (active) and 51.1% (inactive): SF-539 CNS
-86.9% (active) and 17.1% (inactive): COLO 205 colon
-81.9% (active) and 50% (inactive): UACC-257 melanoma
-63% (active) and 17.6% (inactive): A549/ATCC NSCLC
-83.4% (active) and 40.8% (inactive): HOP-62 NSCLC
-93.6% (active) and 19.2% (inactive): NCI-H322M lung
-85.7% (active) and 33.4% (inactive): M14 melanoma
-94.8% (active) and 21.1% (inactive): DU-145 prostate
-91.1% (active) and 24.1% (inactive): MDA-MB-231 breast
-88.2% (active) and 58.8% (inactive): RXF 393 renal
inactive: NCI-H226 lung 23.7%
-80.7% (active) and 31.9% (inactive): SF-268 CNS

Cc1nn(-c2nc(-c3cc4ccccc4oc3=O)cs2)c(C)c1N=Nc1ccccc1
inactive: NCI-H23 lung 98% | NCI-H226 lung 105% | NCI-H322M lung 97.3% | HOP-62 NSCLC 102% | NCI-H460 lung 108% | HOP-92 NSCLC 79.9% | NCI-H522 lung 97.8% | A549/ATCC NSCLC 114% | 786-0 renal 104% | COLO 205 colon 114% | DU-145 prostate 90.4% | K-562 leukemia 93% | MALME-3M melanoma 96.5% | MDA-MB-231 breast 87.8% | RXF 393 renal 112% | SF-268 CNS 105% | SF-295 CNS 104% | SF-539 CNS 102% | UACC-257 melanoma 103% | M14 melanoma 110%

C=C1CC[C@@H]2[C@](C)(COC(C)=O)[C@H](OC(C)=O)CC[C@@]2(C)[C@@H]1CC(Nc1ccc(S(=O)(=O)Nc2nccs2)cc1)C1=CCOC1=O (stereo not given in full)
active: NCI-H226 lung -14% | NCI-H522 lung -61.9% | 786-0 renal 6.27% | COLO 205 colon -24.6% | K-562 leukemia 3.4% | MALME-3M melanoma 0.4% | MDA-MB-231 breast 5.69% | RXF 393 renal -50.6% | SF-539 CNS -67.1% | M14 melanoma 8.12%
inactive: NCI-H23 lung 38.1% | NCI-H322M lung 59.9% | HOP-62 NSCLC 120% | NCI-H460 lung 29.5% | HOP-92 NSCLC 54% | A549/ATCC NSCLC 43.7% | DU-145 prostate 22.3% | SF-268 CNS 21.3% | SF-295 CNS 73% | UACC-257 melanoma 22.4%

N=C(N)c1ccc(-c2ccc(-c3ccc(Cl)c(Cl)c3)s2)cc1
inactive: NCI-H23 lung 63.1% | NCI-H226 lung 98.9% | HOP-62 NSCLC 40.8% | HOP-92 NSCLC 74.4% | MALME-3M melanoma 78.7% | RXF 393 renal 77.9% | SF-268 CNS 56.2% | SF-295 CNS 35.5% | SF-539 CNS 52.7% | UACC-257 melanoma 96.6% | M14 melanoma 38.1%
active: NCI-H322M lung -3.21% | NCI-H460 lung -58.7% | NCI-H522 lung -38.4% | A549/ATCC NSCLC -51.9% | 786-0 renal -3.47% | COLO 205 colon -17.9% | DU-145 prostate -88.9% | K-562 leukemia -11.6% | MDA-MB-231 breast -20.2%

CONC1=Nc2cc(NC(N)=NCc3ccccc3)c(N(C)C3CCCCC3)cc2OC1
inactive: NCI-H23 lung 68.3% | NCI-H226 lung 67.3% | NCI-H322M lung 87% | HOP-62 NSCLC 82.3% | NCI-H460 lung 59.7% | HOP-92 NSCLC 35.4% | NCI-H522 lung 59.3% | A549/ATCC NSCLC 78.7% | 786-0 renal 71.2% | DU-145 prostate 72.6% | K-562 leukemia 23.6% | MALME-3M melanoma 78.6% | MDA-MB-231 breast 25.5% | RXF 393 renal 41.2% | SF-268 CNS 68.1% | SF-295 CNS 83.3% | SF-539 CNS 75.9% | UACC-257 melanoma 89.5% | M14 melanoma 78.1%
active: COLO 205 colon -36.1%

COc1ccc(C(=O)N/N=C/c2ccc(O)cc2O)cc1Nc1ccnc(C(F)(F)F)c1
active: 786-0 renal 3.75% | MALME-3M melanoma 9.52% | M14 melanoma 2.43%
inactive: NCI-H23 lung 32.1% | NCI-H226 lung 45% | NCI-H322M lung 30.9% | HOP-62 NSCLC 11.8% | NCI-H460 lung 24.7% | HOP-92 NSCLC 51.8% | NCI-H522 lung 36.2% | A549/ATCC NSCLC 53.3% | COLO 205 colon 37.1% | DU-145 prostate 48.1% | K-562 leukemia 26.6% | MDA-MB-231 breast 51.6% | RXF 393 renal 49% | SF-268 CNS 49.9% | SF-295 CNS 22.7% | SF-539 CNS 10.3% | UACC-257 melanoma 33.1%

COc1ccc(C/C(C)=C(/c2ccc(OCCN3CCCCCC3)cc2)c2ccc(OC(=O)c3ccccc3)cc2)cc1
inactive: NCI-H23 lung 109% | NCI-H226 lung 110% | NCI-H322M lung 102% | HOP-62 NSCLC 91.3% | NCI-H460 lung 110% | HOP-92 NSCLC 105% | NCI-H522 lung 75.6% | A549/ATCC NSCLC 97.5% | 786-0 renal 96.8% | COLO 205 colon 113% | DU-145 prostate 114% | K-562 leukemia 89.7% | MALME-3M melanoma 104% | MDA-MB-231 breast 104% | RXF 393 renal 124% | SF-268 CNS 106% | SF-295 CNS 96.1% | SF-539 CNS 96.8% | UACC-257 melanoma 100% | M14 melanoma 95.3%

Nc1n[nH]c2cccc(C#Cc3cccc(NC(=O)c4ccc(N5CCOCC5)c(C(F)(F)F)c4)c3)c12
inactive: NCI-H23 lung 13.5% | NCI-H322M lung 10.4% | HOP-62 NSCLC 16.8% | NCI-H460 lung 18.7% | A549/ATCC NSCLC 13% | DU-145 prostate 25.7% | MALME-3M melanoma 11.2% | SF-268 CNS 23.4% | UACC-257 melanoma 17.6%
active: NCI-H226 lung -0.121% | HOP-92 NSCLC -47.1% | NCI-H522 lung 9.42% | 786-0 renal -39.4% | COLO 205 colon -18.2% | K-562 leukemia 0.995% | MDA-MB-231 breast -22.3% | RXF 393 renal -66% | SF-295 CNS -36.9% | SF-539 CNS -56% | M14 melanoma 3.69%

CC[C@H](C)[C@H](NC(=O)[C@@H](N)CCC(N)=O)C(=O)N[C@@H](Cc1ccc(O)cc1)C(=O)N[C@@H](CCCCN)C(=O)N[C@@H](CCCCN)C(=O)N[C@@H](Cc1ccc(O)cc1)C(=O)N[C@@H](CCCNC(=N)N)C(=O)N[C@H](C(=O)N[C@@H](Cc1c[nH]c2ccccc12)C(=O)N[C@@H](Cc1ccc(O)cc1)C(=O)N[C@@H](CCCNC(=N)N)C(=O)N[C@@H](CCCCN)C(=O)N[C@@H](C)C(=O)N[C@@H](Cc1c[nH]c2ccccc12)C(=O)N[C@@H](CCCCN)C(=O)N[C@H](C(=O)N[C@@H](CC(C)C)C(=O)NCC(=O)N[C@@H](CCCCN)C(=O)N[C@H](C(N)=O)C(C)C)C(C)C)[C@@H](C)O
active: NCI-H23 lung -15.1% | NCI-H460 lung -4.21% | HOP-92 NSCLC -21.2% | 786-0 renal -57.9% | COLO 205 colon 0.119% | DU-145 prostate 6.03% | K-562 leukemia 5.04% | MALME-3M melanoma -30.6% | MDA-MB-231 breast -29.7% | SF-268 CNS -29.8% | SF-539 CNS -40.7% | M14 melanoma -11.8%
inactive: NCI-H226 lung 53.4% | NCI-H322M lung 23% | HOP-62 NSCLC 13.3% | NCI-H522 lung 59.4% | A549/ATCC NSCLC 38.7% | RXF 393 renal 11.4% | SF-295 CNS 34.6% | UACC-257 melanoma 66.2%

Cc1cccc(-c2nnc(SCC(=O)Nc3ncc(Cc4ccccc4)s3)n2N2C(=O)CSC2=S)c1
active: HOP-92 NSCLC 8.49% | A549/ATCC NSCLC 7.99%
inactive: NCI-H23 lung 36.7% | NCI-H226 lung 31.5% | NCI-H322M lung 40.1% | HOP-62 NSCLC 30.3% | NCI-H460 lung 20% | NCI-H522 lung 34.5% | 786-0 renal 29.8% | COLO 205 colon 66.6% | DU-145 prostate 43.3% | K-562 leukemia 77.6% | MALME-3M melanoma 20.6% | MDA-MB-231 breast 10% | RXF 393 renal 54.7% | SF-268 CNS 78.3% | SF-295 CNS 77.7% | SF-539 CNS 36.6% | UACC-257 melanoma 64.4% | M14 melanoma 51.1%
